Assay outcomes (PubChem BioAssay)
Compounds with a hit are over-represented: about 3.4% of the library has one in this group of screens.
GPR151 ag – human GPR151 activation; Q8TDV0; PathHunter beta-arrestin GPR151 cells, luminescence; activation, % at 11.2 µM; hit rate 1% among 650,000; AID 1508602; in the data active = activation above about 4.9%;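 also: 0% = median of compound wells and 100% = cells with positive control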
TEAD-YAP block – TEAD-YAP interaction inhibition | hit rate 1.4% among 640,000 | AID 1259422 | HEK-TIYL cells, TEAD-Gal4/YAP UAS-luciferase luminescence | inhibition, % at 9.12 µM; in the data active = inhibition above about 32%;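 also: 0% = median of test compound wells and 100% = reference inhibitor wells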
FBW7 activator – activators of human E3 ligase FBW7; Q969H0; AlphaScreen FBW7–phospho-cyclin E peptide binding, activator screen; hit rate 0.13% among 650,000; normalized activity (activation), % at 26.1 µM; in the data active = normalized activity above about 1.9%;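 also: purified mutant Fbw7 with reduced substrate affinity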
Target sequence (Q969H0 whole entry, looked up): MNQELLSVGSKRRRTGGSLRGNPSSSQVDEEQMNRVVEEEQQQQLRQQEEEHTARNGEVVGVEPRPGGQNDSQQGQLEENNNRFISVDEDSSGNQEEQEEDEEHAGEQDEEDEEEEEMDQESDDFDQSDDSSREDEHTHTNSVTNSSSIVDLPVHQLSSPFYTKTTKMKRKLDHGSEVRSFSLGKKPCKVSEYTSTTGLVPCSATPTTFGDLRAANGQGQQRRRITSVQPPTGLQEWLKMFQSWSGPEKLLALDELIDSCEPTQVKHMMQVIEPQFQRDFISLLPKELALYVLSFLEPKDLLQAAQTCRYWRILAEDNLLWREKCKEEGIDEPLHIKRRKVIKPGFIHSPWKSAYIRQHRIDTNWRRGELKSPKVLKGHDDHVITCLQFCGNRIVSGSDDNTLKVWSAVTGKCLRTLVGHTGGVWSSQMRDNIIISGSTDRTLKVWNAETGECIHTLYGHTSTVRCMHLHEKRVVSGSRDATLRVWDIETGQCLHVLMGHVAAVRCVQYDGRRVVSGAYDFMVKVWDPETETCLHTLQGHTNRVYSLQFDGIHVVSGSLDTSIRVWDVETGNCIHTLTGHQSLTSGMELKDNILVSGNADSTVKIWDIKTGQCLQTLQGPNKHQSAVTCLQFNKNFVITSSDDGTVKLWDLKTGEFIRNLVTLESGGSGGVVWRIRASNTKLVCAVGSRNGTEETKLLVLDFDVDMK
MITF primary – blocks human microphthalmia-associated transcription factor | inhibition, % at 2.6 µM | O75030 | AlphaScreen MITF homodimerization, bead proximity signal | AID 1259374 | hit rate 0.91% among 650,000; in the data active = inhibition above about 50%;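 also: 0% = vehicle wells with protein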
Starred values were filed as active, the others as inactive; . = no result shown.

SMILES | GPR151 ag | TEAD-YAP block | FBW7 activator | MITF primary
CC(=O)c1ccc(C(=O)N2CCC(CO)(Cc3ccccc3)CC2)s1 | -1 | 4 | 0 | 11
O=C(Cc1cnc2ncnn2c1)N1CCc2c([nH]c3ccccc23)C1c1ccccn1 (stereo unspecified) | -1 | 35* | 0 | 10
Cc1ccc(N=Cc2ccc(O)c(O)c2O)cc1F | -1 | 10 | 0 | 69*
CC(C)n1cnc2c(NCc3nc4ccccc4[nH]3)nc(Nc3ccncn3)nc21 | 3 | 86* | 0 | -8
COCC(=O)Nc1ccc2c(c1)CN(C(=O)c1ccco1)CC2 | -1 | -19 | 0 | 37
COc1ccc2oc(C)c(C(=O)c3oc4ccccc4c3N)c2c1 | -1 | 34* | 0 | -3
CC(NC(=O)C1CC(Cc2cccc(F)c2)=NO1)c1ccccc1Cl (stereo unspecified) | 0 | -55 | 0 | 5
COc1ccccc1OCc1nc2ccc(-c3cn[nH]c3C)cc2c(=O)[nH]1 | -1 | 38* | 0 | 10
COc1ccc(Br)cc1C1CC(=O)c2c(ccc3ccccc23)N1 (stereo unspecified) | 0 | 37* | 0 | 2
COc1ccc(S(=O)(=O)Nc2ccc3c(c2)n(C)c(=O)n3C)cc1 | 1 | 11 | 0 | -3
Cc1cccc(NC(c2ccc3c(c2)OCO3)c2ccc3cccnc3c2O)n1 (stereo unspecified) | 0 | 80* | 0 | 15
COC(=O)CSC1=C(C#N)C(c2cccc(Cl)c2)CC(=O)N1 (stereo unspecified) | 0 | 57* | 0 | -3
CC(C)Cc1ccc(S(=O)(=O)Nc2ccc3c(c2)n(C)c(=O)n3C)cc1 | 1 | 33* | 0 | 1
COc1ccc(-n2c(C)c(C(C)=O)c3cc(OC(=O)c4ccc(C)cc4)ccc32)cc1 | 0 | 48* | 1 | -5
Cc1cc(C)c2c(n1)sc1c(SCc3ccccc3)nc(C)nc12 | 0 | 4 | 0 | -10
CCOc1ccccc1N(CC(=O)Nc1ccccc1Cl)S(C)(=O)=O | 0 | 1 | 0 | 12
CCOc1ccc2cc(-c3ccccn3)c(=N)oc2c1 | -9 | 59* | 0 | -15
CC1(C)CC(=O)C2=C(C1)Nc1ccccc1NC2c1ccc(-c2ccccc2)cc1 (stereo unspecified) | 2 | 21 | 0 | -1
NS(=O)(=O)c1ccc(NC(=O)CCCN2C(=O)CCC2=O)cc1 | 0 | 3 | 2 | 3
Cc1ccc(Nc2nc(-c3sc(N)nc3C)cs2)cc1Cl | 0 | -12 | 0 | 6
Cc1cc(=O)oc2c(CN3CC(C)OC(C)C3)c(O)ccc12 (stereo unspecified) | 0 | 4 | 0 | 3
Cc1cc(C)c(S(=O)(=O)Nc2ccc3c(c2)N(C(=O)C(C)C)CCC3)cc1C | 1 | 46* | 0 | -8
CCCC(=O)NCc1ccc(OC)cc1 | 1 | -15 | 0 | -2
N/C(=N\N=C\c1ccc(O)c(O)c1)SC1CC(=O)N(c2ccc(C(=O)O)cc2)C1=O (stereo unspecified) | 0 | -6 | 0 | 82*
CC(=O)c1cccc(NC(=O)CSC2N=c3ccc([N+](=O)[O-])cc3=N2)c1 (stereo unspecified) | 0 | -1 | 0 | 71*
SMILES | GPR151 ag | TEAD-YAP block | FBW7 activator | MITF primary
O=C(NC1CCCCCCC1)C12CC3CC(CC(C3)C1)C2 | -1 | -4 | 0 | 12
Cc1ccc2nc(-c3ccc(Cl)cc3)cc(C(=O)OCC(C)C)c2c1 | -1 | 11 | 1 | 4
Cc1cc(-c2ccc(S(=O)(=O)N3c4ccccc4CC3C)cc2)on1 (stereo unspecified) | 0 | 61* | 0 | 3
CCOc1ccccc1NC(=O)CSc1nc2cc3c(cc2cc1C#N)OCCO3 | -1 | 53* | 0 | 6
Cc1ccc(C(=O)N2CCN(c3ccc([N+](=O)[O-])cc3)CC2C)cc1 (stereo unspecified) | 1 | 39* | 0 | 5
CC(C)c1nccn1CC1CCN(C(=O)c2ccccc2Cl)CC1 | 0 | 33* | 0 | 9
O=C(NCc1ccc(C(=O)O)cc1)Nc1ccc([N+](=O)[O-])cc1 | -2 | 11 | 0 | 8
CN1/C(=C/c2cccc[n+]2C)C=Cc2ccccc21 | 3 | 71* | 0 | 12
CCCCOc1c(Cl)cc(C(=O)O)cc1OC | 0 | 4 | 0 | 1
COc1ccc(/C=N/Nc2ccccn2)c(OC)c1 | -1 | -57 | 0 | 1
Cc1ncc(CO)c(/C=N/NC(=O)c2cccc(S(=O)(=O)N3CCOCC3)c2)c1O | 0 | -3 | -1 | 34
Cn1c(SCC2CCCO2)nnc1-c1ccccc1O (stereo unspecified) | 0 | 61* | 0 | 10
COc1ccc(C2NC(=O)NC(C)=C2C(=O)c2ccccc2)c(OC)c1 (stereo unspecified) | 3 | -10 | 0 | -9
